Screens deposited in PubChem BioAssay by NMMLSC.
LAP4 TOR yeast: alters LAP4-GFP fluorescence in TOR pathway yeast screen | actives 0.34% (n = 320,000) | AID 2023 | GFP response vs DMSO, % at 10 µM | S. cerevisiae LAP4-GFP multiplex, flow cytometry GFP, 3 h; median GFP as percent of DMSO wells;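 active = GFP response vs DMSO above a set limit, about the screen mean plus 3 SD, cut at about 150% in these data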
AGP1-GFP MLPCN: modulators of TOR pathway AGP1-GFP in S. cerevisiae. S. cerevisiae AGP1-GFP multiplex flow cytometry, 3 h; GFP as percent of DMSO wells. GFP response vs DMSO, % at 10 µM. actives 0.02% (n = 320,000);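 active = GFP response relative to DMSO above a set limit, near screen average plus 3 SD, cut at about 150% in these data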;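 also: median GFP channel fluorescence of the gated AGP1 strain per well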
RPL19A TOR yeast: alters RPL19A-GFP fluorescence in TOR pathway yeast screen; S. cerevisiae RPL19A-GFP strain, flow cytometry, 3 h; stronger effect = lower value; percent response vs DMSO, % at 10 µM; actives 0.3% (n = 330,000); AID 2025;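 active = percent response vs DMSO below 50%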;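 also: median channel GFP fluorescence of the barcoded RPL19A-GFP strain; ratio of sample median GFP to plate DMSO average so 100% = DMSO; lower means less RPL19A-GFP as with rapamycin TOR inhibition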
CIT2 TOR yeast: modulators of TOR pathway CIT2-GFP in S. cerevisiae; S. cerevisiae CIT2-GFP strain, flow cytometry, 3 h; 100 means same as DMSO wells; actives 0.065% (n = 320,000); GFP response vs DMSO, % at 10 µM;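 active = GFP response relative to DMSO above a set limit, near the screen mean plus 3 SD, cut at about 150% in these data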;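 also: ratio of well median GFP fluorescence to mean of DMSO wells on the plate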
MEP2 TOR yeast: yeast TOR pathway MEP2-GFP modulation | S. cerevisiae MEP2-GFP strain, flow cytometry GFP, 3 h; 100% = DMSO control level | GFP response vs DMSO, % at 10 µM | actives 0.51% (n = 330,000) | AID 2016;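 active = GFP response versus DMSO above a set limit, roughly screen mean plus 3 SD, cut at about 180% in these data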;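 also: median GFP fluorescence of the barcode-gated MEP2-GFP cells per well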
LAP4-GFP pick2: second confirmation of modulators of TOR reporter LAP4-GFP in yeast | shares compounds with LAP4 TOR yeast | AID 2621 | GFP response vs DMSO, % at 10 µM | actives 20% (n = 590) | S. cerevisiae LAP4-GFP strain, flow cytometry GFP, 3 h;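 active = GFP signal as percent of the solvent control above about 150%, meaning raised reporter expression, limit read from the data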;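 also: ratio of well median GFP fluorescence to plate DMSO mean so 100% = DMSO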
MEP2 cherry2: yeast MEP2-GFP modulation, second cherry pick | shares compounds with LAP4 TOR yeast | S. cerevisiae MEP2-GFP strain, flow cytometry GFP, 3 h | GFP response vs DMSO, % at 10 µM | actives 10% (n = 590) | AID 2622;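 active = GFP signal above 150% of the solvent control wells, that is a rise of more than half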;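 also: median channel GFP fluorescence of all gated yeast cells per well; ratio of median GFP to plate DMSO average so 100% = DMSO level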
RPL19A GFP CP2: reconfirmed modulator of RPL19A-GFP TOR reporter in yeast. S. cerevisiae RPL19A-GFP strain, flow cytometry GFP, 3 h; stronger effect = lower value; 100% means same as DMSO wells. GFP response vs DMSO, % at 10 µM. shares compounds with LAP4 TOR yeast. actives 3% (n = 590). AID 2623;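 active = under 65% GFP response relative to DMSO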;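 also: median GFP channel fluorescence per well over the all cells gate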
CIT2 GFP CP2: reconfirmed modulator of CIT2-GFP TOR reporter in yeast | shares compounds with LAP4 TOR yeast | S. cerevisiae CIT2-GFP strain, flow cytometry GFP, 3 h; DMSO control wells read 100% | GFP response vs DMSO, % at 10 µM | actives 8% (n = 590);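 active = GFP response vs DMSO above about 150%, limit read from the data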;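 also: median green fluorescence per well over all gated yeast cells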
AGP1-GFP pick2: reconfirmed modulator of AGP1-GFP TOR reporter in yeast; percent response vs DMSO, % at 10 µM; AID 2643; shares compounds with LAP4 TOR yeast; 590 tested, under 10 active; S. cerevisiae AGP1-GFP strain, flow cytometry GFP, 3 h;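 active = over 150 percent of DMSO response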;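 also: median GFP channel fluorescence over all cells without mother daughter split; sample median GFP divided by mean DMSO control so 100% equals DMSO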
Yeast autofluor: counter-screen for compound autofluorescence in yeast s288c cells; S. cerevisiae s288c, 520 nm autofluorescence, flow cytometry, 3 h; stronger effect = higher value; zero means same as solvent-only cells; 610 tested, under 10 active; AID 2757; shares compounds with LAP4 TOR yeast; fluorescence change (kMESF span) at 33 µM;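 active = fluorescence span over the dose series, or activity score, above about 33, limit read from the data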
s288c autofl DR: yeast s288c autofluorescence artifact in dose response; shares compounds with LAP4 TOR yeast; S. cerevisiae s288c parental, compound autofluorescence, flow cytometry, 3 h; fluorescence change (span) at 33 µM; 110 tested, under 10 active; AID 488829;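 active = fluorescence change span, or the activity score built from it, above 25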
TORC1 bypass: stops wildtype yeast growth while TORC1 bypass cells still grow; shares compounds with LAP4 TOR yeast; S. cerevisiae BY4741 spot growth rating, 48-72 h; stronger effect = lower value; growth rating (0-3) at 30 µM; 120 tested, under 10 active; AID 504456;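 active = growth rating at most 1 for wild type yeast while the TORC1 bypass strain still grows fully, rated 3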
The depositor's hits bear a star; · = not tested or not shown; [ ] = remark or other dose. Rows were chosen to be rich in hits. Some 0.93% of all compounds tested hit in one or more screens of this group.

SMILES | LAP4 TOR yeast | AGP1-GFP MLPCN | RPL19A TOR yeast | CIT2 TOR yeast | MEP2 TOR yeast | Yeast autofluor | others
CC(=O)Nc1cccc(NC(=O)C(C)N2c3cccc4cccc(c34)S2(=O)=O)c1 (stereo not given) | 83 | 94 | 92 | 97 | 97 | ·
O=C(Nc1ccccc1Cl)Nc1cccnc1Cl | 86 | 86 | 94 | 100 | 97 | ·
CCCN(CC(=O)Nc1ccccc1C)C(=O)c1ccc(-c2ccc([N+](=O)[O-])cc2)o1 | 196* | 140 | 70 | 132 | 609* | · | LAP4-GFP pick2=101;MEP2 cherry2=101;RPL19A GFP CP2=99;CIT2 GFP CP2=96;AGP1-GFP pick2=102
O=C(Oc1ccnc2cc(Cl)ccc12)N1CCCCCC1 | 135 | 185* | 88 | 79 | 422* | 0.2 | s288c autofl DR=0.26;TORC1 bypass=3
CCCc1ccc(-c2cc(C(=O)Nc3ccc([N+](=O)[O-])cn3)c3ccccc3n2)cc1 | 112 | 102 | 87 | 90 | 103 | ·
CC(C)(C)SCCNS(=O)(=O)c1ccc(C#N)cc1 | 110 | 104 | 101 | 98 | 100 | ·
Cc1cc(C)c(NS(=O)(=O)c2ccc(NC(=O)/C=C/C(=O)O)cc2)c(C)c1 | 95 | 101 | 107 | 103 | 103 | ·
Cc1ccc(S(=O)(=O)N[C@@H](Cc2ccccc2)C(=O)CCl)cc1 | 142 | 84 | 103 | 68 | 98 | ·
COc1ccc(N=Cc2nc(-c3ccco3)oc2O)cc1 | 120 | 87 | 92 | 87 | 97 | ·
CN1CCN(c2ccccc2NC(=O)c2cc3ccccc3o2)CC1 | 115 | 105 | 102 | 100 | 112 | ·
CC(=O)/C=C1/C(=O)Nc2ccccc21 | 121 | 95 | 89 | 85 | 80 | ·
O=C(NCc1ccc2c(c1)OCO2)c1nc(S(=O)(=O)Cc2ccccc2)ncc1Cl | 175* | 118 | 92 | 108 | 102 | -0.21
N/C(Cc1ccc(Cl)cc1)=N\OC(=O)c1ccccc1 | 192* | 62 | 82 | 111 | 106 | 1.7 | LAP4-GFP pick2=218*;MEP2 cherry2=166*;RPL19A GFP CP2=90;CIT2 GFP CP2=225*;AGP1-GFP pick2=77
COc1cccc(C(=O)OCC(=O)NCC2CCCO2)c1 (stereo not given) | 90 | 97 | 98 | 99 | 95 | ·
C#CCOCCOCCOCCNc1nc(N2CCN(C(=O)CCCCCCCCCCNC(=O)[C@H](CCCCN)n3cc(C)nn3)CC2)nc(N2CCN(C(=O)CCCCCCCCCCNC(=O)[C@@H]([C@H](C)CC)n3cc(CCCCCN)nn3)CC2)n1 | 153* | 80 | 88 | 89 | 87 | · | LAP4-GFP pick2=114;MEP2 cherry2=121;RPL19A GFP CP2=96;CIT2 GFP CP2=107;AGP1-GFP pick2=101
C/C(=N\NC(=O)c1cc2ccccc2cc1O)c1ccccn1 | 216* | 101 | 97 | 97 | 119 | 1.6
Cc1cc(C)cc(NC(=O)CN2CCc3cc4c(cc3C2C)OCCCO4)c1 (stereo not given) | 124 | 88 | 100 | 99 | 193* | · | LAP4-GFP pick2=102;MEP2 cherry2=98;RPL19A GFP CP2=101;CIT2 GFP CP2=107;AGP1-GFP pick2=97
CC[C@]1(c2ccccc2OC)ON(c2ccccc2C(F)(F)F)C1=O | 118 | 81 | 93 | 85 | 100 | 0 | LAP4-GFP pick2=150;MEP2 cherry2=120;RPL19A GFP CP2=103;CIT2 GFP CP2=118;AGP1-GFP pick2=110
COCCNC(=O)c1c(N)n(-c2ccccc2)c2nc3ccccc3nc12 | 107 | 96 | 101 | 92 | 104 | ·
Oc1ccc(Cl)cc1/C=N/c1nccs1 | 101 | 108 | 101 | 108 | 102 | ·
COCCNc1nc(C)cc(-c2cc(C(=O)NCc3ccccc3)on2)n1 | 230* | 120 | 70 | 118 | 356* | · | LAP4-GFP pick2=101;MEP2 cherry2=102;RPL19A GFP CP2=99;CIT2 GFP CP2=101;AGP1-GFP pick2=98
CCc1sc(C(=O)Nc2nc(-c3ccccn3)cs2)cc1C | 191* | 88 | 84 | 118 | 108 | 1.4 | LAP4-GFP pick2=212*;MEP2 cherry2=155*;RPL19A GFP CP2=106;CIT2 GFP CP2=114;AGP1-GFP pick2=103
O=C(CC(=O)c1ccccc1)Nc1ccc(Cl)cc1 | 127 | 106 | 114 | 103 | 122 | · | LAP4-GFP pick2=100;MEP2 cherry2=103;RPL19A GFP CP2=103;CIT2 GFP CP2=92;AGP1-GFP pick2=98
COc1ccc(-c2cc(C(F)F)n3ncc(C(=O)NCC4CCCO4)c3n2)cc1 (stereo not given) | 89 | 73 | 92 | 174* | 93 | · | LAP4-GFP pick2=99;MEP2 cherry2=100;RPL19A GFP CP2=100;CIT2 GFP CP2=106;AGP1-GFP pick2=96
O=C(/C=C/c1ccccc1Cl)c1ccccc(=O)c1O | 146 | 33 | 63 | 95 | 160 | 16 | LAP4-GFP pick2=162*;MEP2 cherry2=222*;RPL19A GFP CP2=76;CIT2 GFP CP2=145;AGP1-GFP pick2=77
SMILES | LAP4 TOR yeast | AGP1-GFP MLPCN | RPL19A TOR yeast | CIT2 TOR yeast | MEP2 TOR yeast | Yeast autofluor | others
COc1ccc(C(=O)/C=C2/C(=O)Nc3ccccc32)c(OC)c1 | 137 | 88 | 94 | 80 | 87 | 0.1
Nc1cc(OC(=O)c2c(F)cccc2Cl)nn1S(=O)(=O)c1ccccc1 | 93 | 92 | 97 | 97 | 102 | ·
CCn1c(=O)c([N+](=O)[O-])c(Cl)c2ccccc21 | 104 | 76 | 62 | 90 | 95 | · | LAP4-GFP pick2=118;MEP2 cherry2=133;RPL19A GFP CP2=72;CIT2 GFP CP2=81;AGP1-GFP pick2=77
Cc1cccc(OCCN2CSC(=S)N(C)C2)c1 | 160* | 103 | 84 | 83 | 99 | 0.3
O=C(Nc1cccc(N=Cc2cc(Br)cc(Br)c2O)c1)c1ccco1 | 190* | 86 | 71 | 85 | 96 | · | LAP4-GFP pick2=146;MEP2 cherry2=128;RPL19A GFP CP2=71;CIT2 GFP CP2=117;AGP1-GFP pick2=99
COCCSc1ccccc1C(=O)Nc1ccc(Br)cc1 | 94 | 95 | 97 | 102 | 93 | ·
